# An excerpt weighted towards active compounds, which were near 11% of everything screened.
# NPR1 antag = blocks ANP-stimulated signaling of human Npr1 receptor | HEK293 hNpr1 GloSensor cGMP, ANP-stimulated luminescence | Potency, µM (titrated, usually from 46.3 µM), most hits filed as inhibitors | hit rate 1.6% among 76,000 | AID 1347048; calls by dose curve; note: nearly all actives have a fitted effect of over 60% in size
#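 HEK293 cells stably expressing human Npr1 and cGMP GloSensor pGS-40F, loaded 2 h with 2% GloSensor reagent, given compound 30 min at room temperature. Luminescence read before and 20 min after 0.1 nM hNppA.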
# Luciferase inh = inhibitors of firefly (Photinus pyralis) luciferase. hit rate 2.5% among 76,000. AID 1347043. P08659. purified P. pyralis luciferase, luminescence, biochemical. Potency, µM (series often up to 115 µM), usual class: inhibitors; note: nearly all actives have a fitted effect of over 65% in size
#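 FLuc 10nM, D-luciferin 10uM, ATP 10uM, Mg acetate 10mM, Tris acetate pH 7.5, Tween/BSA; cpd qHTS; enzyme added last; CCD luminescence.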
# NIH3T3 tox = kills NIH 3T3 cells. hit rate 4.3% among 94,000. AID 1345082. Potency, µM (highest dose often 96.7 µM), hits mostly inhibitors. NIH 3T3 viability, CellTiter-Glo ATP luminescence, 48-72 h; note: nearly all actives have a fitted effect of over 55% in size
#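 Cytotoxicity is measured as loss of cellular ATP: NIH 3T3 cells (400/well) are exposed to compound for 48 or 72 hr at 37 °C, then CellTiter-Glo luminescence is imaged after 10 min at room temperature.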
# HEK cytotox = cytotoxic compounds in HEK 293 cells; hit rate 6.6% among 94,000; AID 1345083; Potency, µM (highest dose often 115 µM), usual class: inhibitors; HEK 293 viability, ATP luminescence (CellTiter-Glo), 48-72 h; note: nearly all actives have a fitted effect of over 60% in size
#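 CellTiter-Glo luminescence (cellular ATP) was read after 48 or 72 hr of compound exposure at 37 degree Celsius. Cells were HEK 293 plated at 250 cells/well.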
# Hits are given with their value; i = inactive; ? = inconclusive; nt = no result given. Unless noted, calls come from the whole dose curve; as a rule, active = well fitted curve in the direction sought with a large enough effect; inconclusive = small, poorly fitted or top-dose-only effect, or another doubt; inactive = no such curve, though single readings can be large; an effect the other way counts as inactive or inconclusive.
SMILES,NPR1 antag,Luciferase inh,NIH3T3 tox,HEK cytotox
O=C(NCc1ccccc1F)c1ccc2c(c1)CN(Cc1ccc(O)c(F)c1)CCO2,i,i,i,?
O=C(NC1CCCN(c2ccc3nnc(C4CC4)n3n2)C1)C1CCCC1 (centres undefined),nt,nt,?,i
COc1cc(CNC(=O)c2cccc3c2CCN3C(=O)C2CC2)cc(OC)c1,i,i,i,45µM
CC(C)CN1C(=O)CO[C@H](c2ccc(NC(=O)c3ccccc3)cc2)[C@H]1CO,i,i,?,100µM
Cc1oc(-c2cccc(Cl)c2)nc1CN1CCOCC1,i,i,i,i
O=C(NCCc1ccccc1)C1CCN(Cc2ccccc2-c2ccccc2F)CC1,nt,nt,i,?
Fc1ccc(CN2Cc3[nH]cnc3C[C@H]2c2nc(-c3ccc(Cl)cc3)no2)cc1,i,i,50µM,63µM
Cc1ccc(C(=O)NC2CCN(Cc3cccc(-c4ccc(F)c(F)c4)c3)CC2)cc1,nt,nt,35.5µM,?
COc1cc(NC(=O)c2cc3c(N4CCCC4)nc(C)cn3n2)cc(OC)c1OC,i,i,?,45µM
NC(=O)c1cccc(-c2ccc3c(n2)CN(Cc2nc4ccccc4s2)C(=O)CO3)c1,i,i,?,79µM
O=C1CCCCC(Cc2ccccc2)(C(=O)N2CCN(c3ccccn3)CC2)N1 (centres undefined),nt,nt,i,?
Cc1nn(-c2ccc(C(F)(F)F)cc2)c(C)c1[C@@H]1C=C[C@@H](NC(=O)Nc2cccc(C#N)c2)C1,?,7.08µM,25.1µM,?
Cc1noc2c(NC3CCC(O)CC3)cc(-c3ccc(Cl)cc3)nc12 (centres undefined),i,i,22.4µM,89.1µM
CCCS(=O)(=O)N1CCC2(CC1)c1[nH]c3ccccc3c1CCN2C,i,i,?,?
CCOc1ccccc1NC(=O)N1CCC2(CCC2NC(=O)COC)CC1 (centres undefined),nt,nt,i,i
O=C(C1CCN(c2nccc(Nc3ccccc3Cl)n2)CC1)N1CCN(Cc2ccccc2)CC1,nt,nt,31.6µM,?
O=C(O)CCC(=O)N1CCCC2(Cc3ccccc3N(C(=O)C3CCCC3)C2)C1 (centres undefined),nt,nt,?,i
COc1ncccc1-c1cnc2[nH]cc(CC(=O)NC(C)C)c2c1,i,i,?,?
CN1CCC(NC(=O)c2nc3nc(-c4ccccc4)c(-c4cccc(O)c4)cc3n2C)CC1,i,i,11.2µM,35.5µM
O=C(c1ccc(Cl)cc1)N1CCCC(C(=O)N2CCC(c3nc4ccncc4[nH]3)C2)C1 (centres undefined),nt,nt,i,i
CC1Oc2ccc(NC(=O)Nc3ccccc3)cc2CN(Cc2ccccc2)C1=O (centres undefined),?,?,35µM,45µM
O[C@@H]1C[C@@H](c2nc(-c3ccccc3)no2)N(Cc2cccc(OC(F)(F)F)c2)C1,i,70.8µM,?,?
COc1ccc(-c2ccc3nc(-c4ccc(Cl)cc4)oc3c2)c(OC)c1OC,i,?,i,i
CNC(=O)c1cc(C)nc2onc(C3CCCN(C(=O)C(C)(C)C)C3)c12 (centres undefined),nt,nt,i,i
COc1ccc(S(=O)(=O)N2CCc3c(C(=O)NCCN(C)C)cccc32)cc1,i,?,?,?
SMILES,NPR1 antag,Luciferase inh,NIH3T3 tox,HEK cytotox
COc1ccc2[nH]c(C[C@@H]3C[C@@H](C(C)C)[C@H](CNC4CCN(C(C)=O)CC4)C=C3C)nc2n1,i,i,?,?
COc1cccc(N2C(=O)NC(=NC3CCCCC3)C23CCCN(Cc2ccc(F)cc2)C3)c1 (centres undefined),nt,nt,39.8µM,?
Cc1ccc(C(=O)Nc2ccc3c(N4CCCCC4)ncnc3c2)cc1F,i,i,?,?
CN1CCN(c2cc(=O)c3ccnc(NCc4ccccc4)c3o2)CC1,i,i,?,i
COc1ccccc1CNC(=O)C[C@@H]1CCNC[C@@H]1Cc1cc(C(C)(C)C)on1,i,i,100µM,100µM
COc1ccc(-c2cc(N3CCC(NC(=O)CCc4ccccc4OC)CC3)n[nH]2)cc1,i,i,?,?
CC1(c2ccccc2)N(Cc2ccc(O)cc2)C(=O)OC12CCN(C(=O)C1CCC1)CC2 (centres undefined),i,i,?,?
C[S+](=O)([O-])CCn1ncc2cc(OCc3cccc(-c4cccc(CO)c4)c3)ccc21,?,?,?,50.1µM
Cn1ncc2c(C(=O)NCc3ccccc3F)cc(-c3cccc(C(F)(F)F)c3)nc21,nt,nt,i,i
NC(=O)N1CCCC(C(=O)N2CCN(c3nsc4ccccc34)CC2)C1 (centres undefined),i,i,?,25µM

# Source: PubChem BioAssay (National Center for Advancing Translational Sciences (NCATS))
